Laboratory results: PubChem BioAssay AID1634 (National Center for Advancing Translational Sciences (NCATS), 2009)
Hit rate of the full screen: of about 260,000 compounds, about 150 (0.058%) were called active. A call without a number means that no potency is given here. The sample holds actives, similar compounds and a random draw of the others, so the mix is not that of the screen. Calls follow the shape of the dose curve; as a rule, active = well fitted inhibition curve with a large enough effect; inconclusive = small, poorly fitted or top-dose-only effect; inactive = no such curve, though single readings can be large or run the other way.
Also: nearly all actives have a fitted effect of over 60% in size.
Potency is read from the fitted curve at half-maximal effect.

The molecules below were run against Pyruvate kinase PKM (Homo sapiens) (UniProt P14618) (assay: qHTS Assay for Inhibitors of Human Muscle isoform 2 Pyruvate Kinase). Details: purified PKM2, ATP generation, Kinase-Glo luminescence; series mostly up to 57.5 µM.
Pyruvate kinase PKM (Homo sapiens), sequence (P14618 whole entry, looked up, canonical isoform): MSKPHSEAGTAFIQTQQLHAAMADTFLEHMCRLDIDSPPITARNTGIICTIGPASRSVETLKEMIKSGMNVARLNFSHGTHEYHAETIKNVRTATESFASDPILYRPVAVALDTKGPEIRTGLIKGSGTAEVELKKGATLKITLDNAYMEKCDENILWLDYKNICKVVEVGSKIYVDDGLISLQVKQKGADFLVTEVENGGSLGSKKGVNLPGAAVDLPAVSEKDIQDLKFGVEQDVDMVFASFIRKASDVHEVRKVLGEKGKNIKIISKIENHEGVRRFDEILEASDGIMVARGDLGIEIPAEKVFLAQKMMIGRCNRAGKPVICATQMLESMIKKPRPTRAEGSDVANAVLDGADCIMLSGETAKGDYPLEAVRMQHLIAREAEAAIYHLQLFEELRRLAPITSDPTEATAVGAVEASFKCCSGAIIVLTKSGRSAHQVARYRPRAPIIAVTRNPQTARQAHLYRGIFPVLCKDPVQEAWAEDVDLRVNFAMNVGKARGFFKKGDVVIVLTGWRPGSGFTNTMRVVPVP
Experimental: NIH Chemical Genomics Center [NCGC] Matthew G. Vander Heiden, M.D., Ph.D. [Harvard Medical School, 77 Avenue Louis Pasteur, Boston, MA 02115] […] ATP generation was detected in a coupled reaction by luciferase-mediated luminescence, an ATP-dependent process. […] The enzyme was assayed at an intermediate level of activity to screen for both inhibitors and activators.
NCGC Assay Protocol Summary: Three uL of substrate mix (at r.t.) in assay buffer (50 mM Imidazole pH7.2, 50 mM KCl, 7 mM MgCl2, 0.01% Tween 20, 0.05% BSA) was dispensed into white solid bottom 1,536 well microtiter plates so that the final concentrations of substrates in the assay were 0.1 mM ADP and 0.5 mM PEP. 23 nL of compound were delivered by a pin tool and 1 uL of enzyme mix in assay buffer (4 degree Celsius) was added. Plates were incubated at room temperature for 1 hour. Two uL of detection mix (Kinase-Glo, Promega; at 4 degree Celsius protected from light) was added and luminescence read by a ViewLux (Perkin Elmer) at 5 second exposure/plate. Data were normalized to the uninhibited and AC100 inhibition (no enzyme). To monitor activation, the first column contained a titration of the activator, NCGC00031955-01 (16-point 1:2 dilutions in duplicate starting at 57 uM) and the first 16 rows of column 4 contained 57 uM of NCGC00031955-01.
In the case of `O=C(CSc1ccc(-c2ccco2)nn1)Nc1cccc(F)c1`, the Potency is reported as “inactive”. For `C=C(C)C(=O)O[C@H]1C/C(C)=C\C(=O)/C=C(\C)[C@H](O)[C@@H]2OC(=O)C(=C)[C@@H]21`, the Potency was “inactive”. With `Cc1ccc(O)c(CNc2nc3ccccc3[nH]2)c1` the Potency was “inactive”. In the case of `Cc1ccnc(Nc2nc3ccccc3s2)n1`, the Potency is reported as “inactive”. With `Cc1cc(C)c(S(=O)(=O)N2C=CC(C(F)(F)F)=NCC2)c(C)c1` the Potency was “inactive”. In the case of `O=C(NCc1cccs1)C1CCN(S(=O)(=O)c2ccc3c(c2)OCCO3)CC1`, the Potency is reported as “inactive”. In the case of `Cn1c(SCC(=O)N/N=C/c2ccc(O)c(O)c2)nc2ccccc21`, the Potency is reported as “inactive”. With `Cc1ccc(OS(=O)Nc2cccc3nccnc23)cc1` (stereo not given) the Potency was “inactive”. With `CN(C)S(=O)(=O)c1ccc(NC(=O)COC(=O)c2n[nH]c3ccccc23)cc1` the Potency was “inactive”. With `CSC1=NCCN1C(=O)Cc1cccc2ccccc12` the Potency was “inactive”. For `Cc1nc(SCC(=O)N2CC(=O)Nc3ccccc32)c2c(C)c(C)sc2n1`, the Potency was “inactive”. In the case of `COC(=O)C1=C(C)NC(=O)CC1c1ccccc1OC` (stereo not given), the Potency is reported as “inactive”. In the case of `CC(C)CCn1cnc2c1c(=O)n(CC(=O)NC(N)=O)c(=O)n2Cc1ccccc1`, the Potency is reported as “inactive”. For `O=C(Cc1cccs1)Nc1nnc(SCc2ccc(F)cc2)s1`, the Potency was “inactive”. In the case of `CSc1nc2ccc(S(=O)(=O)N3CCc4ccccc43)cc2s1`, the Potency is reported as “inactive”. For `O=C(/C=C/c1ccc(Cl)cc1Cl)c1cccnc1`, the Potency was “inactive”. With `COc1ccc(-c2nnn(CC(=O)N(CCO)C(C(=O)NC3CCCC3)c3ccc(F)cc3)n2)cc1` (stereo not given) the Potency was “inactive”. `CCCc1nc2ccccc2c(=O)n1/N=C/c1ccc(O)c(O)c1` was tested, and the Potency was “inactive”. For `O=C(Nc1ccccc1)c1nnsc1S(=O)(=O)c1ccc(Cl)cc1`, the Potency was “inactive”. For `Cc1ccnc(NC(=O)c2ccoc2C)c1`, the Potency was 14.1 µM (active). `CCC(C)(C)NC(=O)C1c2ccccc2Oc2ccccc21` was tested, and the Potency was “inactive”. In the case of `CC(C)Oc1ccc(CCC(=O)NNC(=S)NCc2ccccc2)cc1`, the Potency is reported as “inactive”. `Cn1c2ccccc2c(=O)c2c(=O)n(Cc3ccco3)c(COc3ccccc3)nc21` was tested, and the Potency was “inactive”. With `S=c1[nH]nc(-c2cccs2)n1/N=C/c1cn(-c2ccccc2)nc1-c1ccc(Cl)cc1` the Potency was “inactive”. In the case of `O=C(Oc1ccc(-c2nc(-c3ccccn3)no2)cc1)c1ccccc1`, the Potency is reported as 14.1 µM (active). With `Fc1ccccc1CNC(=S)Nc1ccc(Cl)cc1` the Potency was “inactive”. `CCOc1cccc2c1OC1(CCCCC1)N1N=C(c3cccnc3)CC21` (stereo not given) was tested, and the Potency was “inactive”. In the case of `Cc1ccc(S(=O)(=O)N2CCCC2C(=O)NCc2ccco2)cc1` (stereo not given), the Potency is reported as “inactive”. In the case of `CCCc1nc(N2CCN(C)CC2)c2sc(=S)n(-c3ccccc3)c2n1`, the Potency is reported as “inactive”. For `O=S(=O)(c1ccc(F)cc1)N1CCN(C(=S)NC2CCCC2)CC1`, the Potency was “inactive”. With `O=C(COc1cc(Cl)c(Cl)cc1Cl)NCCc1ccccn1` the Potency was “inactive”. With `O=C(COC(=O)CCC(=O)c1cccs1)NCc1ccco1` the Potency was “inactive”. For `O=C(CCC(=O)N1CCN(S(=O)(=O)c2ccccc2)CC1)NC1CCCc2ccccc21` (stereo not given), the Potency was “inactive”. For `COc1ccc(OC)c(Nc2nc(-c3ccc(O)c(O)c3)cs2)c1`, the Potency was “inactive”. With `COc1ccccc1-n1cnc2cc(NS(=O)(=O)c3ccccc3)ccc21` the Potency was “inactive”. For `c1cc(-n2cnnn2)ccc1NC1=NCCC1`, the Potency was “inactive”. For `COc1cccc(NC(=O)CSc2nnc(Cc3ccc(OC)c(OC)c3)o2)c1`, the Potency was “inactive”. In the case of `CCn1c(SCC(=O)N/N=C/C=C/c2ccccc2[N+](=O)[O-])nnc1-c1ccccc1`, the Potency is reported as “inactive”. With `Cc1ccc(CNC(=O)C2CC(c3ccccc3[N+](=O)[O-])=NO2)o1` (stereo not given) the Potency was “inactive”. With `COC(=O)c1[nH]c2ccccc2c1NC(=O)CN1CCCc2ccccc21` the Potency was “inactive”. In the case of `Cc1cccc(CSc2nc3c(c(=O)n2C)SCC3)c1`, the Potency is reported as “inactive”. With `O=C(NCc1ccco1)c1cccn2c(=O)c3c4c(sc3nc12)CCCC4` the Potency was “inactive”. `Cc1cc(C)n(-c2ccc3nncn3n2)n1` was tested, and the Potency was “inactive”. For `CC(C)(C)C1C/C(=C/c2ccco2)C(=O)/C(=C/c2ccco2)C1` (stereo not given), the Potency was “inactive”. With `CN(C)c1nc(N)nc(CSc2nnnn2-c2cccc3ccccc23)n1` the Potency was “inactive”. For `CCOc1cc(/C=N/O)ccc1OCc1ccccc1F`, the Potency was “inactive”. For `CS(=O)(=O)Nc1cccc(C2=NN(S(=O)(=O)c3ccccc3)C(c3cccs3)C2)c1` (stereo not given), the Potency was “inactive”. `N#Cc1nc(Cc2ccccc2)oc1NCCc1ccccc1` was tested, and the Potency was “inactive”. In the case of `COc1cccc(CNC(=O)CCC2CCCN(C(=O)c3cc(C)[nH]n3)C2)c1` (stereo not given), the Potency is reported as “inactive”. With `O=C(NC1=NCCS1)[C@H](Cc1ccccc1)N1C(=O)c2ccccc2C1=O` the Potency was “inactive”. In the case of `CN(C)N=Nc1ccc2nc[nH]c2c1`, the Potency is reported as “inactive”. In the case of `CCOc1ccc(S(=O)(=O)Nc2nc3cc(OC)ccc3s2)cc1`, the Potency is reported as “inactive”. With `Cn1c(=O)n(C)c2cc(NS(=O)(=O)c3ccc(F)cc3)ccc21` the Potency was “inactive”. For `O=C(NCc1ccccn1)c1c(O)c2c([nH]c1=O)CCCC2`, the Potency was “inactive”. For `COc1ccc(-n2c(SCC(=O)NCc3cccs3)nnc2-c2ccoc2C)cc1`, the Potency was “inactive”. `Cc1ccc(CNC(=O)C2CCCN2C(=O)NCc2ccccc2)cc1` (stereo not given) was tested, and the Potency was “inactive”. With `CCn1c(NCCc2ccc(OC)c(OC)c2)nc2c1c(=O)n(C)c(=O)n2C` the Potency was “inactive”. For `CC(=O)c1c(C)[nH]c(C(=O)Nc2cc(S(=O)(=O)N(C)C)ccc2C)c1C`, the Potency was “inactive”. With `Oc1ccccc1N1CCN(c2ncnc3sc(-c4ccccc4)cc23)CC1` the Potency was “inactive”. For `Cc1ccc(S(=O)(=O)c2c(N)n(C)c3nc4ccccc4nc23)cc1`, the Potency was “inactive”. With `CC1CC(c2ccccc2)n2nc(NC(=O)c3cccs3)nc2N1` (stereo not given) the Potency was “inactive”. With `Nc1nnc(SCC(=O)NC2CCCc3ccccc32)s1` (stereo not given) the Potency was “inactive”. In the case of `COc1ccc2[nH]c3c(=O)n(Cc4ccco4)cnc3c2c1`, the Potency is reported as “inactive”. With `Cc1ccnc(-n2sc3ccccc3c2=O)n1` the Potency was “inactive”. In the case of `COc1cccc(Nc2ncccc2C(=O)O)c1`, the Potency is reported as “inactive”. `Cc1nc2cc(C(F)(F)F)ccc2n1CCNc1nc(-c2cc(Cl)c(N)c(Cl)c2)cs1` was tested, and the Potency was “inactive”. For `COc1cc2c(cc1O)[C@H](Cc1ccc(Oc3cc(C[C@@H]4NCCc5cc(OC)c(O)cc54)ccc3O)cc1)NCC2`, the Potency was “inactive”. In the case of `Cc1ccc(Cn2c(SCC(=O)N/N=C/c3ccccc3OCC(=O)O)nc3ccccc32)cc1`, the Potency is reported as “inactive”. With `O=C(NCc1ccccn1)c1ccc2nc(-c3ccco3)c(-c3ccco3)nc2c1` the Potency was “inactive”. With `Cc1ccc(NC(=O)OCCNC(=O)c2ccncc2)cc1` the Potency was “inactive”. With `Cc1coc2c(O)cc3c(c12)OC1(N2CCCCC2)C(=O)NCCCC31` (stereo not given) the Potency was “inactive”. With `Cc1cc(C)c(C#N)c(SCc2ccc3c(c2)OCO3)n1` the Potency was “inactive”. `CN(C)S(=O)(=O)c1cccc(-c2nn(-c3ccccc3)cc2/C=C2\SC(=S)N(CC(=O)O)C2=O)c1` was tested, and the Potency was “inactive”. `O=c1ccc2cc(S(=O)(=O)Nc3ccccc3F)ccc2o1` was tested, and the Potency was “inactive”. `O=c1cc(CO)oc(C(Nc2cccc([N+](=O)[O-])c2)c2ccccn2)c1O` (stereo not given) was tested, and the Potency was “inactive”. With `O=C(CSc1nnc(-c2ccc(NS(=O)(=O)c3ccccc3)cc2)o1)NCC1CCCO1` (stereo not given) the Potency was “inactive”. For `COc1ccc(-c2nnc(SC(C)C#N)o2)cc1` (stereo not given), the Potency was “inactive”. For `Cc1ccc(C(=O)Cn2cc([N+](=O)[O-])nc2C)cc1`, the Potency was “inactive”. In the case of `CN(C)/C=C1\C=C(c2ccccc2)OC1=O`, the Potency is reported as “inactive”. For `COc1cc(/C=N\Nc2nc(-c3cccs3)c(NC(C)=O)s2)ccc1O`, the Potency was “inactive”. `Cc1ccc(NC(=O)c2cc(-c3ccc(C)o3)nc3ccccc23)nc1` was tested, and the Potency was “inactive”. With `CN1CCN(c2ccc(S(=O)(=O)Nc3ccccc3)cc2[N+](=O)[O-])CC1` the Potency was “inactive”. `O=c1cc(CO)oc(C(Nc2cccc(C(F)(F)F)c2)c2ccccn2)c1O` (stereo not given) was tested, and the Potency was “inactive”. For `N#Cc1nc(COc2ccc(Cl)cc2)oc1N1CCCC1`, the Potency was “inactive”. `COC(=O)[C@@]1(Cc2ccccc2)[C@H]2c3cc(C(=O)N4CCCC4)n(Cc4ccc(C)o4)c3C[C@H]2CN1C(=O)c1ccccc1` was tested, and the Potency was “inactive”. In the case of `CC(C)Nc1ncnc2c1nnn2Cc1ccccc1`, the Potency is reported as “inactive”. `COc1ccc(-c2cn3ccc(C)cc3n2)cc1` was tested, and the Potency was 12.6 µM (active). `COc1ccc2c(c1)C=CC1(O2)N(CCO)c2ccccc2C1(C)C` (stereo not given) was tested, and the Potency was “inactive”. For `O=[N+]([O-])c1cc(Br)c(O)c(/C=N/Nc2nc3ccccc3s2)c1`, the Potency was “inactive”. In the case of `NC(=O)COC(=O)/C=C/c1ccc2ccccc2n1`, the Potency is reported as “inactive”. `Oc1ccc2nc(Cc3ccccc3)[nH]c2c1` was tested, and the Potency was “inactive”. With `CN(CCc1ccccc1)c1ccc([N+](=O)[O-])cn1` the Potency was “inactive”. In the case of `COc1ccc(-c2ccc(CCC(=O)O)n2NC(=O)c2ccc(C(C)(C)C)cc2)cc1`, the Potency is reported as “inactive”. With `Cc1ccc(-n2nc(-c3ccco3)cc2C(=O)NCc2cccnc2)cc1` the Potency was “inactive”. In the case of `O=S(=O)(Nc1nccs1)c1ccc2c(c1)OCCO2`, the Potency is reported as “inactive”. For `O=C(CCC(=O)n1ncc2ccccc21)NCc1ccccc1Cl`, the Potency was “inactive”. For `COc1ccc(C2CC(c3ccc([N+](=O)[O-])cc3)=NN2C(C)=O)cc1` (stereo not given), the Potency was “inactive”. With `O=c1[nH]c(-c2cccs2)nc2ccccc12` the Potency was “inactive”. For `O=C(CN1CCN(S(=O)(=O)c2ccc(F)cc2)CC1)NC1CC1`, the Potency was “inactive”. `COc1ccc(C(=O)NC(=S)Nc2ccc(Cl)cn2)cc1OC` was tested, and the Potency was “inactive”.
